From PubChem BioAssay (NCATS)
Several values for one entry are separate records, joined by “and”; a condition that tells them apart may be missing. Identical values can stand only once. Results filed as inconclusive are left out. Activity calls are given as the source filed them. The call rests on the fitted dose curve; in most records, active means well fitted inhibition curve with a large enough effect; inconclusive means small, poorly fitted or top-dose-only effect; inactive means flat fitted curve, though single readings scatter.

Key:
[1] = qHTS profiling for inhibitors of Plasmodium falciparum proliferation (AID 504749);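 further: 0% = DMSO vehicle and full inhibition = artemisinin control; nearly all actives have a fitted effect of over 60% in size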; details: P. falciparum in erythrocytes, SYBR Green DNA, 72 h
Summary of the method: (§1)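 P. falciparum-infected erythrocytes (0.3% parasitemia, 2.5% hematocrit) incubated with compound 72 h at 37 C, 5% CO2. Parasite DNA detected by SYBR Green after lysis, overnight at room temperature; normalised to 0.29 uM artemisinin and DMSO.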

3D7 = assay: as above; details: P. falciparum in erythrocytes, SYBR Green DNA, 72 h; series mostly up to 28.7 µM
Summary of the method: as §1

7G8 = assay: as above; details: P. falciparum in erythrocytes, SYBR Green DNA, 72 h; series mostly up to 28.7 µM
Summary of the method: as §1

AA1029 = assay: as above; details: P. falciparum in erythrocytes, SYBR Green DNA, 72 h; series mostly up to 28.7 µM
Summary of the method: as §1

AS120 = assay: as above; details: P. falciparum in erythrocytes, SYBR Green DNA, 72 h; series mostly up to 28.7 µM
Summary of the method: as §1

ATS189 = assay: as above; details: P. falciparum in erythrocytes, SYBR Green DNA, 72 h; series mostly up to 28.7 µM
Summary of the method: as §1

ATS95 = assay: as above; details: P. falciparum in erythrocytes, SYBR Green DNA, 72 h; series mostly up to 28.7 µM
Summary of the method: as §1

C2A = assay: as above; details: P. falciparum in erythrocytes, SYBR Green DNA, 72 h; series mostly up to 28.7 µM
Summary of the method: as §1

CP185 = assay: as above; details: P. falciparum in erythrocytes, SYBR Green DNA, 72 h; series mostly up to 28.7 µM
Summary of the method: as §1

[2] = at 28.7 µM (top of the series), parasite line A
[3] = at 28.7 µM (top of the series), parasite line B
[4] = at 12.8 µM (top of the series), parasite line A
[5] = at 12.8 µM (top of the series), parasite line B

CCCCCCCCCCCCCCCCCCOCC(O)CO (stereo not given)
inactive: activity, negative = inhibition [1, 2] 11.2% | activity, negative = inhibition [1, 3] 11.4% | Potency (3D7) | Potency (7G8) | Potency (AA1029) | Potency (AS120) | Potency (ATS189) | Potency (ATS95) | Potency (C2A) | Potency (CP185)

CC(=O)c1ccc2c(c1)N(CCCN(C)C)c1ccccc1S2
inactive: activity, negative = inhibition [1, 4] 7.32% | activity, negative = inhibition [1, 5] -24.3% | Potency (3D7) | Potency (7G8) | Potency (AA1029) | Potency (AS120) | Potency (ATS189) | Potency (ATS95) | Potency (C2A) | Potency (CP185)

O=c1[nH]c(=O)c2[nH]c(=O)[nH]c2[nH]1
inactive: activity, negative = inhibition [1, 2] -3.55% | activity, negative = inhibition [1, 3] 2.26% | Potency (3D7) | Potency (7G8) | Potency (AA1029) | Potency (AS120) | Potency (ATS189) | Potency (ATS95) | Potency (C2A) | Potency (CP185)

CC(=O)CCC(=O)O
inactive: activity, negative = inhibition [1, 2] 10.3% | activity, negative = inhibition [1, 3] -7.9% | Potency (3D7) | Potency (7G8) | Potency (AA1029) | Potency (AS120) | Potency (ATS189) | Potency (ATS95) | Potency (C2A) | Potency (CP185)

Cc1cc(O)cc2c1O[C@](C)(CCC[C@H](C)CCC[C@H](C)CCCC(C)C)CC2
inactive: activity, negative = inhibition [1, 2] -4.03% | activity, negative = inhibition [1, 3] -6.42% | Potency (3D7) | Potency (7G8) | Potency (AA1029) | Potency (AS120) | Potency (ATS189) | Potency (ATS95) | Potency (C2A) | Potency (CP185)

Cc1cccc(C)c1NC(=O)CN(CC(=O)O)CC(=O)O
inactive: activity, negative = inhibition [1, 2] 13.4% | activity, negative = inhibition [1, 3] 2.17% | Potency (3D7) | Potency (7G8) | Potency (AA1029) | Potency (AS120) | Potency (ATS189) | Potency (ATS95) | Potency (C2A) | Potency (CP185)

OCC(O)CN1CCN(c2ccccc2)CC1 (stereo not given)
inactive: activity, negative = inhibition [1, 2] 5.92% | activity, negative = inhibition [1, 3] 10.4% | Potency (3D7) | Potency (7G8) | Potency (AA1029) | Potency (AS120) | Potency (ATS189) | Potency (ATS95) | Potency (C2A) | Potency (CP185)

CCC(=O)Nc1ccc(O)cc1
inactive: activity, negative = inhibition [1, 2] 11.9% | activity, negative = inhibition [1, 3] -3.83% | Potency (3D7) | Potency (7G8) | Potency (AA1029) | Potency (AS120) | Potency (ATS189) | Potency (ATS95) | Potency (C2A) | Potency (CP185)

Cc1cc(CC(=O)O)n(C)c1C(=O)c1ccc(Cl)cc1
inactive: activity, negative = inhibition [1, 2] -8.03% and -6.63% | activity, negative = inhibition [1, 3] -3.67% and -0.286% | Potency (3D7) | Potency (7G8) | Potency (AA1029) | Potency (AS120) | Potency (ATS189) | Potency (ATS95) | Potency (C2A) | Potency (CP185)

O=C(CCCN1CCN(c2ccccn2)CC1)c1ccc(F)cc1
inactive: activity, negative = inhibition [1, 2] -3.57% | activity, negative = inhibition [1, 3] 15.4% | Potency (3D7) | Potency (7G8) | Potency (AA1029) | Potency (AS120) | Potency (ATS189) | Potency (ATS95) | Potency (C2A) | Potency (CP185)

NS(=O)(=O)c1cc2c(cc1Cl)NC(CSCc1ccccc1)=NS2(=O)=O
inactive: activity, negative = inhibition [1, 4] 2.74% | activity, negative = inhibition [1, 5] 12.8% | Potency (3D7) | Potency (7G8) | Potency (AA1029) | Potency (AS120) | Potency (ATS189) | Potency (ATS95) | Potency (C2A) | Potency (CP185)

O=C(O)c1ccccc1-c1ccc(C(F)(F)F)cc1
inactive: activity, negative = inhibition [1, 2] 11.3% | activity, negative = inhibition [1, 3] 19.8% | Potency (3D7) | Potency (7G8) | Potency (AA1029) | Potency (AS120) | Potency (ATS189) | Potency (ATS95) | Potency (C2A) | Potency (CP185)

CC1(C)[C@@H]2CC[C@@]1(C)C(=O)C2
inactive: activity, negative = inhibition [1, 2] 5.82% | activity, negative = inhibition [1, 3] 6.35% | Potency (3D7) | Potency (7G8) | Potency (AA1029) | Potency (AS120) | Potency (ATS189) | Potency (ATS95) | Potency (C2A) | Potency (CP185)

O=C(Oc1ccccc1C(=O)O)c1ccccc1O
inactive: activity, negative = inhibition [1, 2] 0.597% | activity, negative = inhibition [1, 3] 10.5% | Potency (3D7) | Potency (7G8) | Potency (AA1029) | Potency (AS120) | Potency (ATS189) | Potency (ATS95) | Potency (C2A) | Potency (CP185)

O=C(O)CN1C(=O)c2cccc3cccc(c23)C1=O
inactive: activity, negative = inhibition [1, 2] -2.87% | activity, negative = inhibition [1, 3] 1.81% | Potency (3D7) | Potency (7G8) | Potency (AA1029) | Potency (AS120) | Potency (ATS189) | Potency (ATS95) | Potency (C2A) | Potency (CP185)

COc1cc(C(=O)N2CCOCC2)cc(OC)c1OC
inactive: activity, negative = inhibition [1, 2] 13.6% and -1.06% | activity, negative = inhibition [1, 3] 0.0617% and 7.6% | Potency (3D7) | Potency (7G8) | Potency (AA1029) | Potency (AS120) | Potency (ATS189) | Potency (ATS95) | Potency (C2A) | Potency (CP185)

Oc1cccc(O)c1
inactive: activity, negative = inhibition [1, 2] 9.04% | activity, negative = inhibition [1, 3] 15.9% | Potency (3D7) | Potency (7G8) | Potency (AA1029) | Potency (AS120) | Potency (ATS189) | Potency (ATS95) | Potency (C2A) | Potency (CP185)

C[C@H](N)[C@H](O)c1cccc(O)c1
inactive: activity, negative = inhibition [1, 4] 4.05% | activity, negative = inhibition [1, 5] -0.641% | Potency (3D7) | Potency (7G8) | Potency (AA1029) | Potency (AS120) | Potency (ATS189) | Potency (ATS95) | Potency (C2A) | Potency (CP185)

COc1cc2[nH]c(=O)[nH]c(=O)c2cc1OC
inactive: activity, negative = inhibition [1, 4] -1.12% | activity, negative = inhibition [1, 5] -2.32% | Potency (3D7) | Potency (7G8) | Potency (AA1029) | Potency (AS120) | Potency (ATS189) | Potency (ATS95) | Potency (C2A) | Potency (CP185)
